Results as given in ChEMBL document CHEMBL2218924, “A broad activity screen in support of a chemogenomic map for kinase signalling research and drug discovery” (Biochem J, 2013).

Experiments:
[1] = biological target: T1, Ephrin type-A receptor 3 (Homo sapiens) (UniProt P29320); conditions: at 10 µM
T1 sequence (whole entry): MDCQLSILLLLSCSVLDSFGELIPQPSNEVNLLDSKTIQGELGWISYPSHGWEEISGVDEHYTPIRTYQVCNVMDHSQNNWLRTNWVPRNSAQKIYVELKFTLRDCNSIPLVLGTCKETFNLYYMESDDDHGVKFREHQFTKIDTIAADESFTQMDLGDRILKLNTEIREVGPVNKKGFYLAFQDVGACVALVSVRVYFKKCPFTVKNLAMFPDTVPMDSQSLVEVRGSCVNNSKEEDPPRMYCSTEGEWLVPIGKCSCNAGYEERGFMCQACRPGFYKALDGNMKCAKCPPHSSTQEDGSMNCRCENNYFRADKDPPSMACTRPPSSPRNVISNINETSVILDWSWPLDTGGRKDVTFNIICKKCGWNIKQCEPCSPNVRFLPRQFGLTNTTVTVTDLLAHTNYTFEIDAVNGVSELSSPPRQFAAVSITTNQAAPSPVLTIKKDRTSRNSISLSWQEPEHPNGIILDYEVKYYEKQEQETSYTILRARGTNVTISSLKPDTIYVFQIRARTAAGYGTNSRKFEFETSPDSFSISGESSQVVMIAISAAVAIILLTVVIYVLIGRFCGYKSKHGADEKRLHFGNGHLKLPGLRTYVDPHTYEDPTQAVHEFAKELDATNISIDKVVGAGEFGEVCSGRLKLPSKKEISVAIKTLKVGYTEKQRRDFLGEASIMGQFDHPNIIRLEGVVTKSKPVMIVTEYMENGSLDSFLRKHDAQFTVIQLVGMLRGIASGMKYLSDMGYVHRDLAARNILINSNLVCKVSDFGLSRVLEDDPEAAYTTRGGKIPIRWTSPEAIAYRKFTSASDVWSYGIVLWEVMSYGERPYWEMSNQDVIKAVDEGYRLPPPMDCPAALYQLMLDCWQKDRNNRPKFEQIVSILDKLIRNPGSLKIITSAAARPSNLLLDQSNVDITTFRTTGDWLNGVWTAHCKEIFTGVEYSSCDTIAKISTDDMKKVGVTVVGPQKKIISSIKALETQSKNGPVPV

[2] = biological target: Ephrin type-A receptor 5 (Homo sapiens) (UniProt P54756); conditions: at 10 µM
[3] = biological target: Ephrin type-A receptor 7 (Homo sapiens) (UniProt Q15375); conditions: at 1 µM
[4] = biological target: Ephrin type-A receptor 7 (Homo sapiens) (UniProt Q15375); conditions: at 10 µM
[5] = biological target: T2, Ephrin type-A receptor 8 (Homo sapiens) (UniProt P29322); conditions: at 10 µM
T2 sequence (whole entry): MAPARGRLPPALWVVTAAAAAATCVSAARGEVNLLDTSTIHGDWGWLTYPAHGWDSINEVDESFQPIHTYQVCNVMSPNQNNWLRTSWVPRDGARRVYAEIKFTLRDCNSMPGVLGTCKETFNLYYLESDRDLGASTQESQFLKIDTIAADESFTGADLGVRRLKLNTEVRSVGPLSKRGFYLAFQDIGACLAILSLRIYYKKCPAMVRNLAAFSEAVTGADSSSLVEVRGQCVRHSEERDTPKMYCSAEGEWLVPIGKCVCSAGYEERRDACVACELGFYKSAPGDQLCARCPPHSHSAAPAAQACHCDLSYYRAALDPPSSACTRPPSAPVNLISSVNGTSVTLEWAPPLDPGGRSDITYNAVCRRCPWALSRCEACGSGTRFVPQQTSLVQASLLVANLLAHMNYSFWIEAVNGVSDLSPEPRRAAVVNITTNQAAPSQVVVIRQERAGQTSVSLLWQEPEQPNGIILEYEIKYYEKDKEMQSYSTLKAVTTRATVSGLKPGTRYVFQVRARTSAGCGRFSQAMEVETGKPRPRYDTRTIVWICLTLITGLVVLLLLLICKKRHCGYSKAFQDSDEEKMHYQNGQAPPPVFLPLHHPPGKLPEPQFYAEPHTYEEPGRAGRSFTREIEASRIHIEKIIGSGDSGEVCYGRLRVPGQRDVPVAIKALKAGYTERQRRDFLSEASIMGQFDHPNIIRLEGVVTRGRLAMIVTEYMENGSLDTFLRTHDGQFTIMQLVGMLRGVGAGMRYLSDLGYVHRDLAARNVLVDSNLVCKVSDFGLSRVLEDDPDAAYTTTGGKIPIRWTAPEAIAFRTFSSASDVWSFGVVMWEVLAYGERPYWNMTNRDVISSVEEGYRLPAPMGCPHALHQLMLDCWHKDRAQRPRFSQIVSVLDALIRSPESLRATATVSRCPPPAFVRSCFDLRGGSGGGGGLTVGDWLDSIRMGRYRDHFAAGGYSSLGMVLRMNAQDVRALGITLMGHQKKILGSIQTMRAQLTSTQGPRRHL

[6] = biological target: T3, Ephrin type-B receptor 4 (Homo sapiens) (UniProt P54760); conditions: at 1 µM
T3 sequence (whole entry): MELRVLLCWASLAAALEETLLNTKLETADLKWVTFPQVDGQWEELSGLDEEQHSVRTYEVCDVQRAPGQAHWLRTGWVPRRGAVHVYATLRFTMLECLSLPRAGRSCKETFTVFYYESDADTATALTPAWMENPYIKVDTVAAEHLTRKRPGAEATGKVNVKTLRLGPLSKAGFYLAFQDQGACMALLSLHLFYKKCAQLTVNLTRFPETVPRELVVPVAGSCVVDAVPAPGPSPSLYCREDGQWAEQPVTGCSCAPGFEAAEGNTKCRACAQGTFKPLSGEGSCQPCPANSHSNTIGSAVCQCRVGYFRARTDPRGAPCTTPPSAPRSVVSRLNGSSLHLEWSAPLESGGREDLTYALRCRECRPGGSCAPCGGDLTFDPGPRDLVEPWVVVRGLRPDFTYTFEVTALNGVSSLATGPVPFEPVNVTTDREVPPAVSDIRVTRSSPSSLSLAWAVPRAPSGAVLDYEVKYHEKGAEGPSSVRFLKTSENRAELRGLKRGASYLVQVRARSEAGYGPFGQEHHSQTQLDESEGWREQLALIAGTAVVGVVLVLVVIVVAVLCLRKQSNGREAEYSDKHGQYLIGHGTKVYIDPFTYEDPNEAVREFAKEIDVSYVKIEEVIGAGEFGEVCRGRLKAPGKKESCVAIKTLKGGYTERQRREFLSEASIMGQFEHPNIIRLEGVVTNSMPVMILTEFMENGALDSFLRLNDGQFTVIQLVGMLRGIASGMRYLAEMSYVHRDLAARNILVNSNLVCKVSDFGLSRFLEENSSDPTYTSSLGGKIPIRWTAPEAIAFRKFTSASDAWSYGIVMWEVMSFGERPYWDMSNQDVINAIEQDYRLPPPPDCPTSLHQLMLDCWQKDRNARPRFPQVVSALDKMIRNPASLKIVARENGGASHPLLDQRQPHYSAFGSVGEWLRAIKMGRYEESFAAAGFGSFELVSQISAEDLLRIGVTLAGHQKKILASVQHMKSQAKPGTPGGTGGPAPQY

[7] = biological target: T3, Ephrin type-B receptor 4 (Homo sapiens); conditions: at 10 µM
[8] = biological target: Receptor tyrosine-protein kinase erbB-4 (Homo sapiens) (UniProt Q15303); conditions: at 10 µM
[9] = biological target: Focal adhesion kinase 1 (Homo sapiens) (UniProt Q05397); conditions: at 1 µM
Focal adhesion kinase 1 (Homo sapiens), sequence (Q05397 2-1052 limits assumed): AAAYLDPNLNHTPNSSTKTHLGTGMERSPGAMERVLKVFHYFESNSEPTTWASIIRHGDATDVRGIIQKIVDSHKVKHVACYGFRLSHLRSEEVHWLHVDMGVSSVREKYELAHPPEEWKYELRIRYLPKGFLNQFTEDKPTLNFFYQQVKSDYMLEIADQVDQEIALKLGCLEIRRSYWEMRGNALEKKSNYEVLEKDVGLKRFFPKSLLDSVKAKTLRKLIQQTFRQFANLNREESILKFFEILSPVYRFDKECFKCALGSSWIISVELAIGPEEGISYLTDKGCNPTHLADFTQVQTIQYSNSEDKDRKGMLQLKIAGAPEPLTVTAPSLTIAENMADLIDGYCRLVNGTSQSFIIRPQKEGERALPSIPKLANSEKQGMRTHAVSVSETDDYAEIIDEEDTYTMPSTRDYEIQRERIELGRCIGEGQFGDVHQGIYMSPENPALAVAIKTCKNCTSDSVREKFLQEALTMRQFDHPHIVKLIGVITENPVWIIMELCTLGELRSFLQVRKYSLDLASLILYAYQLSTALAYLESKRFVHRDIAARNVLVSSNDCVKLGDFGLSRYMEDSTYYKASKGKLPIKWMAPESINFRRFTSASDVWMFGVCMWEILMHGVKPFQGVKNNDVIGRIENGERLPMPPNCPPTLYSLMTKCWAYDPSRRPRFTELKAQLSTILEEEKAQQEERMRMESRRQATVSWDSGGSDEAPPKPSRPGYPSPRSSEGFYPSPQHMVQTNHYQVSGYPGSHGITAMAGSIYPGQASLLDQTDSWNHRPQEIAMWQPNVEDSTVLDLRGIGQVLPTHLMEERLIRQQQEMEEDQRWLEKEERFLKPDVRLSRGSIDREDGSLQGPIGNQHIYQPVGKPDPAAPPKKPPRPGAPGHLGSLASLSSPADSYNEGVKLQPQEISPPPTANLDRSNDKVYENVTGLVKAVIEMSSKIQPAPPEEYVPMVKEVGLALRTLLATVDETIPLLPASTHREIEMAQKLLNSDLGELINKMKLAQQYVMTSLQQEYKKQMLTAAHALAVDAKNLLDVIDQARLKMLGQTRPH

Ephrin type-A receptor 7 (Homo sapiens), sequence (Q15375 28-998 limits assumed): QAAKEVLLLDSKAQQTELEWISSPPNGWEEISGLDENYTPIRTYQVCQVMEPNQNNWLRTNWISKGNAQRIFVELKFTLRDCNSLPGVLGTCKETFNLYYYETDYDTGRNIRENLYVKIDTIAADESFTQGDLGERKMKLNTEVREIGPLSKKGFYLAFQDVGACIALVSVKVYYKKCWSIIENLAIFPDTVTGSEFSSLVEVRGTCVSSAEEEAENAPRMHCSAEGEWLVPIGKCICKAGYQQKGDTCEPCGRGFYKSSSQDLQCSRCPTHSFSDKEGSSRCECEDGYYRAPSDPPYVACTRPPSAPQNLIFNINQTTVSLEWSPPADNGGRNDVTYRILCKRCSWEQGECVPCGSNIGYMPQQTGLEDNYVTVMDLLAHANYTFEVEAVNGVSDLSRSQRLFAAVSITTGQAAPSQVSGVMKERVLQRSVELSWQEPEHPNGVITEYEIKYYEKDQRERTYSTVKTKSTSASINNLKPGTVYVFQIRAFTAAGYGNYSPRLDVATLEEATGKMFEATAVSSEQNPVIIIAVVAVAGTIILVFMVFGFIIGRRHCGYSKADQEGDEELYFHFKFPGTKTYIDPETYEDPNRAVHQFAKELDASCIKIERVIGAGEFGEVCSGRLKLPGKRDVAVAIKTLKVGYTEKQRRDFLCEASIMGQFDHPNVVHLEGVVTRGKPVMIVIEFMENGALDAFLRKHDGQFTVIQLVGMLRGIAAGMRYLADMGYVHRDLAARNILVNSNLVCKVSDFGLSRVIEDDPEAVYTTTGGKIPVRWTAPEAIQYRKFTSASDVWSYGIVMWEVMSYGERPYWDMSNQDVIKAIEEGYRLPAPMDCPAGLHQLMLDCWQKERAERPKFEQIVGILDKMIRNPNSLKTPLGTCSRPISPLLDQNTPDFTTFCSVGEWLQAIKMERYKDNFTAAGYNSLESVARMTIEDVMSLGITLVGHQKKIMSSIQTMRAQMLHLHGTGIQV
Receptor tyrosine-protein kinase erbB-4 (Homo sapiens), sequence (Q15303 whole entry): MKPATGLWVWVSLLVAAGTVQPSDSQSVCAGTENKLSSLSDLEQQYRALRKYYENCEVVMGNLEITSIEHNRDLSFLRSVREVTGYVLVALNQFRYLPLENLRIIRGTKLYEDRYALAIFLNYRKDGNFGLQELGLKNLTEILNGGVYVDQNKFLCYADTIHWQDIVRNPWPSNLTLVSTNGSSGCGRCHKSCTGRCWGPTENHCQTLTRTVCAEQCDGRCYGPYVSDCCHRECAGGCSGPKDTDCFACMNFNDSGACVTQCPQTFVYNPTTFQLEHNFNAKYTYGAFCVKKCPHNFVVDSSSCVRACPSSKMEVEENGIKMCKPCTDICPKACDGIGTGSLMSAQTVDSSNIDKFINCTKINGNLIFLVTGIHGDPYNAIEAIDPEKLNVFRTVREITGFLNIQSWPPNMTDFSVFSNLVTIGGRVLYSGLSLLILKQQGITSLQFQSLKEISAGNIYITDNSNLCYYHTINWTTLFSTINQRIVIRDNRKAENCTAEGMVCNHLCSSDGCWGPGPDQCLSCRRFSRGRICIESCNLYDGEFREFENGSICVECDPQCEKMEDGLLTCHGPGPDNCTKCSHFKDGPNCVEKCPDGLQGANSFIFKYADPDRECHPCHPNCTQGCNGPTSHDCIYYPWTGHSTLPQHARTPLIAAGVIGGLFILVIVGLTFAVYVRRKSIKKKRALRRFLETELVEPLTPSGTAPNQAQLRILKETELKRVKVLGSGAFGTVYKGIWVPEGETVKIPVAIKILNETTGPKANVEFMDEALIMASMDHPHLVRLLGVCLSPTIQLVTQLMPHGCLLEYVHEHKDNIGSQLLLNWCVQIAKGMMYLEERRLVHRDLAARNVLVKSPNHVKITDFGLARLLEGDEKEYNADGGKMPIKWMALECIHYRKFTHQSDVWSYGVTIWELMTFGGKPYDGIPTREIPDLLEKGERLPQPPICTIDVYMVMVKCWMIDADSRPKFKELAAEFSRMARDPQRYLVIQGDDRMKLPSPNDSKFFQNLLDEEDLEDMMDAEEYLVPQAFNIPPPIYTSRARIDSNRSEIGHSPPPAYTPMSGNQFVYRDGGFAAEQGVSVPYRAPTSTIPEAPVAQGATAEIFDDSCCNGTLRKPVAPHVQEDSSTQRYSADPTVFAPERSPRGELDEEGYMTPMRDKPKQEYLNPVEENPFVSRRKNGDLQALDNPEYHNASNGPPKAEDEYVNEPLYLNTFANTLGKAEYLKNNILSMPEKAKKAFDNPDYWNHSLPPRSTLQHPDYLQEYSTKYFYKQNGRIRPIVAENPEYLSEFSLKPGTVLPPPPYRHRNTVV
Ephrin type-A receptor 5 (Homo sapiens), sequence (P54756 whole entry): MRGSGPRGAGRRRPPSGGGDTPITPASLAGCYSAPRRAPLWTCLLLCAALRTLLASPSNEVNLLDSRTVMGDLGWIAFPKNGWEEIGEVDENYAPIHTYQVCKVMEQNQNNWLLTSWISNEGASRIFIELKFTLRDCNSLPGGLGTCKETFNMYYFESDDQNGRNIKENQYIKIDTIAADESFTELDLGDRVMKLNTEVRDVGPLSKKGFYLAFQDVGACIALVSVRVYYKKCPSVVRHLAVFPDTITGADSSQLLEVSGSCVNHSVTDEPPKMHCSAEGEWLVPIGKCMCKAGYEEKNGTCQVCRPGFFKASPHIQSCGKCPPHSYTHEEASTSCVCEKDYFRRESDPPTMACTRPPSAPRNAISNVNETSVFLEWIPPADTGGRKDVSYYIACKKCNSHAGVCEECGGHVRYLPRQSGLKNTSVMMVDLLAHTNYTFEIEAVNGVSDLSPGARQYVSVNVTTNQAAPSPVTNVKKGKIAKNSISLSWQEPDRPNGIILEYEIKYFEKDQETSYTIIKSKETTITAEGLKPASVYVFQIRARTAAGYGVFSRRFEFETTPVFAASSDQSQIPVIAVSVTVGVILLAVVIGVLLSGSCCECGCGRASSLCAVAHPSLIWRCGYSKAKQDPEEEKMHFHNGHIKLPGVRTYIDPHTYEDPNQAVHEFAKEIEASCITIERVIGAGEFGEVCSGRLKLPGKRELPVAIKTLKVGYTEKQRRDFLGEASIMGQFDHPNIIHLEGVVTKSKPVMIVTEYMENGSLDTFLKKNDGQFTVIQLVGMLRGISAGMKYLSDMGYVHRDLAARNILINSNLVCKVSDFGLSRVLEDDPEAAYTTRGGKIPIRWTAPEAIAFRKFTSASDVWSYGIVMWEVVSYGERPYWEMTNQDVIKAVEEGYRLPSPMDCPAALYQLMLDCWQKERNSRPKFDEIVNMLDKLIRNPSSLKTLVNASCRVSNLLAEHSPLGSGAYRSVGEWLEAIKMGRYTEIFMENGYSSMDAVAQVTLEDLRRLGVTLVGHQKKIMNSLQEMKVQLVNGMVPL

Nc1n[nH]c2nc3ccccc3nc12
residual activity [1]: 98%
residual activity [2]: 97%
residual activity [3]: 99%
residual activity [4]: 79%
residual activity [5]: 91%
residual activity [6]: 97%
residual activity [7]: 77%
residual activity [8]: 87%
residual activity [9]: 97%
